In PMC4336329 (PLoS ONE, 2015):
Out of some 310,000 compounds screened, about 14,000 (4.5%) showed an effect of 50% or more. Effects have a minus sign here. This excerpt belongs to a sample that is enriched for strong results.

molecular target: human ether-à-go-go-related gene (hERG) potassium channel (human, UniProt Q12809); assay: primary screen, population patch clamp on CHO cells stably expressing hERG; higher = less effect of the substance
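Note: peak tail current of the secondary pulse compared with the same well before compound.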

human ether-à-go-go-related gene (hERG) potassium channel, sequence (Q12809 whole entry, looked up): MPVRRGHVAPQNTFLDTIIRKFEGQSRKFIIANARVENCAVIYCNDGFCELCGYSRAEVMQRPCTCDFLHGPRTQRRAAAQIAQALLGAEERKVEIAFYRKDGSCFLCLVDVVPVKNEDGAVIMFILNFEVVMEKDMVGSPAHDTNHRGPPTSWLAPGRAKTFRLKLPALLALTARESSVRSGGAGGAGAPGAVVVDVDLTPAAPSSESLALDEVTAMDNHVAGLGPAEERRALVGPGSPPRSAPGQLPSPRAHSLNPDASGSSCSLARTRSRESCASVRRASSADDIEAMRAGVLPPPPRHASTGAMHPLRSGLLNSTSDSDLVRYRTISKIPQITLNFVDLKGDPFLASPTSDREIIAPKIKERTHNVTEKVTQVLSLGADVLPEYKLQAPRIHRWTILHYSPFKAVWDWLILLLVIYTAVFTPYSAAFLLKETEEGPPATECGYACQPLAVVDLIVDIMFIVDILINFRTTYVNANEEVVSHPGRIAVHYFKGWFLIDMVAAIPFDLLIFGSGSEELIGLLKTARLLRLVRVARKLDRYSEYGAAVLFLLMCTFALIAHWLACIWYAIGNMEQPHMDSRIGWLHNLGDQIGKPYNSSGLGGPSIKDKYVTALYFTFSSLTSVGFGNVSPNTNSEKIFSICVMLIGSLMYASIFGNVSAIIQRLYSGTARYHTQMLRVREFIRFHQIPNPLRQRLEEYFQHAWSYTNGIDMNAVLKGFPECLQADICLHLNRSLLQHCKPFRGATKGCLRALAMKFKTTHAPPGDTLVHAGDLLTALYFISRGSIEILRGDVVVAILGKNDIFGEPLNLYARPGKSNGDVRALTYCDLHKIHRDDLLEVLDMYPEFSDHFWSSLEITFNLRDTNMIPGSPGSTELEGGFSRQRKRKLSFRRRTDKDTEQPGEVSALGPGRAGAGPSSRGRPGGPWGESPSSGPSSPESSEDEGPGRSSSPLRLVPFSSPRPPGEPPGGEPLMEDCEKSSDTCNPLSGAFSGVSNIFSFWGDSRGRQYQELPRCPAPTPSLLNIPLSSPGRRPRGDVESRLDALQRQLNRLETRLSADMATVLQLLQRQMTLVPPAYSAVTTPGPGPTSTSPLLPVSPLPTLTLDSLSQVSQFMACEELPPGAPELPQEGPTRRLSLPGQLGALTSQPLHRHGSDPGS

Structure (SMILES) | hERG current change (%, negative = inhibition) at 10uM [%]
Cc1ccc(NC(=S)NCCN2CCOCC2)cc1C | -5.31
COc1ccc(-c2nnc(-c3cc4c(ccc5ccccc54)oc3=O)o2)cc1 | -8.75
Cc1ccc(C)c(CN2C(=O)CSc3ccc(C(=O)NCC(C)CN4CCC(C)CC4)cc32)c1 (stereo not drawn) | -75.8
COc1cc2c(c(O)c1OC)-c1c(cc(OC)c(OC)c1OC)C[C@@H](C)[C@@H](C)C2 | -78.6
Cc1ccc(NC(=O)CCN2CCC(C)CC2)cc1.Cl | 18.6
CC(C)=CCN1CCN(C/C(Cl)=C/c2ccccc2)CC1CCO (stereo not drawn) | -26.9
COc1ccc(CCNC(=O)c2cc3c(=O)n4cccc(C)c4nc3n(CC3CCCO3)c2=N)cc1 (stereo not drawn) | -75.2
CCn1c(=O)c(C(=O)NCCc2ccccc2)c(O)c2ccccc21 | 19.7
O=C(O)CCC(C(=O)O)n1c(O)c(C2=c3ccccc3=NC2=O)sc1=S (stereo not drawn) | 20.5
Cc1cc([N+](=O)[O-])ccc1NC(=O)CN1CCN(Cc2ccccc2)CC1 | -73.9
FC(F)(F)c1cccc(NCc2n[nH]c(=S)n2C2CCCCC2)c1 | 41.2
CC(=O)c1ccc(-n2cc(C#N)c(=O)[nH]c2=O)cc1 | 18.9
Cc1sc2nc(CN3CCOCC3)nc(NS(=O)(=O)c3ccccc3)c2c1C | 9.1
COCc1cc(=O)[nH]c(Sc2c(-c3ccccc3)c3ccc(Cl)cc3[nH]c2=O)n1 | 20.4
COc1ccc(-c2cc(N)n(CCC#N)n2)c(OC)c1 | 4.12
OC1(c2cccc(C(F)(F)F)c2)CCN(CCN2CCCCC2)CC1 | -3.82
COc1ccc([C@H]2CC(=O)C=C(c3ccnc4ccc(Cl)cc34)C2)cc1 | -57.6
O=C(NCCCN1CCCC1=O)[C@H](CSCc1ccccc1)N1Cc2ccccc2C1=O | 1.78
CC(C)CCNC(=O)CN1N=C(c2ccc(Cl)cc2)CCC1=O | -15.8
O=C(NCCN1CCN(C(=O)c2cc3ccccc3oc2=O)CC1)c1cc2ccccc2oc1=O | -15.9
CC(/C=C/c1ccccc1)=N\NC(=O)CNC(=O)c1ccccc1Cl | 7.15
CS(=O)(=O)Oc1ccc(/C=C2\C(=N)N3N=C(CC(=O)N4CCOCC4)SC3=NC2=O)cc1Cl | -2.27
Cc1cc([N+](=O)[O-])nn1CCCC(=O)N1CCN(c2ccccc2)CC1 | -21.4
Cl.OC(COCc1ccc2c(c1)OCO2)CN1CCN(Cc2ccccc2)CC1 (stereo not drawn) | -33.1
CCOC(=O)c1c(C)[nH]c(C(=O)OCc2ccc(F)cc2)c1C | -0.855
CC(=O)N1CCN(c2ccc(NC(=O)c3cc4ccccc4o3)cc2)CC1 | -24.5
Cc1cccc(CSc2nc3nc(C)cc(C)n3n2)c1 | -27.9

Structure (SMILES) | hERG current change (%, negative = inhibition) at 10uM [%]
COc1ccc(/C=C/C(=O)Nc2cc(S(=O)(=O)N3CCCCC3)ccc2N2CCCCC2)cc1OC | 4.11
Cc1ccc(NC(=O)c2ccc(NCCCN3CCC(C)CC3)c([N+](=O)[O-])c2)cc1F.Cl | -8.31
Cc1cccc(CCNCc2cc3ccc(C)cc3[nH]c2=O)c1 | -77.3
CCC(C)(C)NC(=O)c1cc(S(=O)(=O)N2CCCCC2)ccc1N1CCOCC1 | -13.4
CN(CC(=O)Nc1cccc(F)c1)CC(=O)N(C)CC(=O)Nc1ccccc1Br | -13.7
CCOc1cccc(=[NH+]C2CCCCC2)c2c(C)[nH]c(C)c12.[O-][Cl+3]([O-])([O-])[O-] | -70.3
COCCCn1c(SCC(=O)Nc2nnc(C)s2)nnc1-c1ccoc1C | 4.33
CC(=O)Nc1ccc(NS(=O)(=O)C(F)(F)F)cc1 | 31.2
CN(C)CCNC(=O)c1ccc2c(c1)NC(=O)c1ccccc1S2 | 17.3
CCCCCc1nc2ccccc2c(=O)n1-c1ccccc1[N+](=O)[O-] | -24.5
O=C(CN1CCOCC1)Nc1ccccc1Cl | -8.73
N#Cc1ccc(-c2ccc(OCC(O)CN3CCCCC3)cc2)cc1 (stereo not drawn) | -80.7
CCc1ccc(NC2CC(=O)N(CCc3ccc(OC)c(OC)c3)C2=O)cc1 (stereo not drawn) | -13.4
Cl.O=C(CCCN1CCC(O)(c2cccc(C(F)(F)F)c2)CC1)c1ccc(F)cc1 | -75.6
Cc1nc2c3cc(F)ccc3n(Cc3ccc(F)cc3)c2s1 | 13.8
O=C(c1ccco1)N(Cc1cccc(Cl)c1)C1CCS(=O)(=O)C1 (stereo not drawn) | -59
CC(Cc1cccs1)NC(=S)Nc1ccc(Cl)cc1 (stereo not drawn) | 14.6
CC(C)CN(CC(C)C)CC(O)CN(c1ccccc1)S(=O)(=O)c1ccccc1[N+](=O)[O-] (stereo not drawn) | -51.5
Cc1ccc(NCc2nnc(SCC(=O)N(Cc3ccccc3)C(C)(C)C)o2)c(C)c1 | -9.53
CC(=O)NS(=O)(=O)c1ccccc1 | 9.31
O=C(CSc1ccccc1F)OCC(=O)N1CCN(C(=O)c2ccco2)CC1 | -27.2
COc1ccc(-n2nc(C(=O)NCc3ccco3)c3ccccc3c2=O)cc1 | -17.1
CCCCn1c(N)c(N(CCOC)C(=O)c2cc(S(=O)(=O)N3CCOCC3)ccc2F)c(=O)[nH]c1=O | 16.1
CC(C)(C)NC(=O)c1ccc(NC(=O)c2ccccc2-c2ccccc2C(=O)O)cc1 | 25.2
CCOC(=O)C1=NN(c2ccc(F)cc2)C2=NC(C)=C(C(=O)OC)C(c3cccs3)N12 (stereo not drawn) | -2.17
COc1ccc(C(C(=O)NC2CCCC2)N(C(=O)c2ccoc2C)c2ccccc2)cc1 (stereo not drawn) | -3.9
COc1cccc(Cn2c(=S)[nH]c3ccc(N4CCOCC4)cc3c2=O)c1 | -8.19
